We go through 40 molecules from PubChem BioAssay (Tox21).

Each structure is given as a SMILES string. Records with an inconclusive call do not appear. Where a call stands in place of a potency, no number is given. Where a structure was tested more than once in an assay, its records may differ in their call. The source made the active and inactive calls. Calls follow the shape of the full dose curve.
Potency is read from the fitted curve at half-maximal effect.

This assay can be described thus: p53 small molecule agonists, cell-based qHTS assay: qHTS cell viability counter screen (AID 1963581). Also: nearly all actives have a fitted effect of over 45% in size. To be noted: p53RE-bla HCT-116 viability, ATP luminescence, 16 h; series mostly up to 66 µM; activity change, negative = cytotoxicity: at the top concentration. From the text:
National Center for Advancing Translational Sciences [NCATS]
Division of Preclinical Innovation [DPI]
U.S. Environmental Protection Agency [EPA]
National Institutes of Environmental Health Sciences [NIEHS]
National Toxicology Program [NTP]
U.S. Food and Drug Administration [FDA]
p53, a tumor suppressor protein, is activated following cellular insult, including DNA damage and other cellular stresses. The activation of p53 regulates cell fate by inducing DNA repair, cell cycle arrest, apoptosis, or cellular senescence. The activation of p53, therefore, is a good indicator of DNA damage and other cellular stresses. The CellSensor p53RE-bla HCT-116 cell line (Invitrogen) contains a stably integrated beta-lactamase reporter gene under control of the p53 response elements. The activation of the reporter gene under culture conditions can be detected by fluorescence intensity. This cell line was used to screen the Tox21 compound library in a 1536-well plate format and to identify agonists that activate the p53 signaling pathway. The cytotoxicity of the Tox21 compound library against the p53 RE-bla HCT-116 cell line was tested in parallel by measuring the intra cellular ATP content in the same wells.
Tox21 Assay Protocol Summary:
The p53RE-bla cells were dispensed at 4,000 cells/5 ul/well in 1536-well black wall/clear bottom plates using a Multidrop dispenser. After the assay plates were incubated at a 37 C/5% CO2 incubator for 5 hours, 23 nL of compounds dissolved in DMSO, positive controls or DMSO only was transferred to the assay plate by a pin tool. The plates were incubated at 37 C for 16 hours. After 1 uL of LiveBLAzerTM B/G FRET substrate was added using a Flying Reagent Dispenser, the plates were incubated at room temperature for 2 hours, and fluorescence intensity was measured by an Envision plate reader. For cell viability readout that measures cytotoxicity, 4 ul/well of CellTiter-Glo reagent was added into the assay plates using a Flying Reagent Dispenser. After 30 min incubation at room temperature, the luminescence intensity in the plates was measured using a ViewLux plate reader.
(In qHTS, concentration-response curves come from the screen itself.)
Turning to `C[C@]12CC[C@@H]3c4ccc(O)cc4C[C@@H](CCCCCCCCCS(=O)CCCC(F)(F)C(F)(F)F)[C@H]3[C@@H]1CC[C@@H]2O` (stereo not given in full), the Potency result was “inactive”.

In the case of `O=C(O)c1ccc(S(=O)(=O)N(Cl)Cl)cc1`, the Potency result was “inactive”.

Take `CCOc1ccc(NC(=O)CC(C)O)cc1` (stereo not given): the Potency result was “inactive”.

On to `Cc1c(N(C)CS(=O)(=O)O)c(=O)n(-c2ccccc2)n1C`, for which the Potency entry is “inactive”.

Take `O=c1[nH]c(=O)n([C@H]2C[C@H](O)[C@@H](CO)O2)cc1Br`: the Potency entry is “inactive”.

For the molecule `CCN(CCN)c1cccc(C)c1`, the Potency entry was “inactive”.

As to `O=C1NC(=O)c2ccccc21`, the Potency entry is “inactive”.

Consider `CCCCCCCCCCCC(=O)OC`, for which the Potency entry was “inactive”.

For the molecule `CC(C)=CCl`, the Potency result was “inactive”.

With `CC(=O)OCC(=O)[C@@]12N=C(C)O[C@@H]1C[C@H]1[C@@H]3CCC4=CC(=O)C=C[C@]4(C)[C@H]3[C@@H](O)C[C@@]12C`, the Potency result is “inactive”.

In the case of `O=C(O)c1cn(-c2ccc(F)cc2)c2cc(N3CCNCC3)c(F)cc2c1=O`, the Potency result was “inactive”.

For the molecule `C=C(C)C(=O)OCCCCCC`, the Potency entry was “inactive”.

As for `O=S(=O)(O)c1ccc2cc(O)ccc2c1`, the Potency entry was “inactive”.

For the molecule `CCOc1ccc(NC(C)=O)cc1`, the Potency result was “inactive”.

Take `Oc1c(Cl)cc(Cl)cc1Sc1cc(Cl)cc(Cl)c1O`: the Potency was 36.4 µM (active) and inactive.

Turning to `CC(=O)CCc1ccccc1`, the “activity change, negative = cytotoxicity” value was -5.19% (inactive).

In the case of `CCCCCC1=CCCC1=O`, the Potency result was “inactive”.

Take `CC(C)(Oc1ccc(Cl)cc1)C(=O)O`: the Potency entry is “inactive”.

For the molecule `CCC(=O)O`, the Potency result is “inactive”.

As to `OB(O)O`, the Potency result is “inactive”.

For the molecule `C=C(C)C(=O)OCCOC(=O)C(=C)C`, the Potency entry was “inactive”.

For `CCCC(=O)O`, the Potency result was “inactive”.

Turning to `CC(C)(C)NC(=O)[C@H]1CC[C@H]2[C@@H]3CC[C@H]4NC(=O)C=C[C@]4(C)[C@H]3CC[C@]12C`, the Potency entry was “inactive”.

Turning to `O=C1CCc2ccccc2O1`, the “activity change, negative = cytotoxicity” value is -2.45% (inactive).

As to `C/C=C/C(=O)N(CC)c1ccccc1C`, the Potency entry was “inactive”.

Regarding `Nc1cc(Cl)c(N)c(Cl)c1`, the “activity change, negative = cytotoxicity” value was -5.55% (inactive).

`CC(=O)[C@@]1(O)CC[C@H]2[C@@H]3C[C@H](C)C4=CC(=O)C=C[C@]4(C)[C@@]3(F)[C@@H](O)C[C@@]21C`: the Potency result was “inactive”.

Regarding `Cc1ccc(C)c(O)c1`, the Potency result was “inactive”.

In the case of `O=C(O)Cc1c[nH]c2ccccc12`, the “activity change, negative = cytotoxicity” value is 23.1% (inactive).

Regarding `O=C(OCc1ccccc1)c1ccccc1O`, the Potency is 45.8 µM (active).

Turning to `CC(C)NCC(O)c1ccc(O)c(O)c1` (stereo not given), the Potency entry is “inactive”.

Regarding `Nc1ccc(Nc2ccccc2)cc1`, the Potency entry was “inactive”.

Regarding `CCOCC(=O)O`, the Potency result is “inactive”.

As for `O=c1[nH]cc(F)c(=O)[nH]1`, the Potency result was “inactive”.

On to `O=C(O)c1ccccc1Nc1cccc(C(F)(F)F)c1`, for which the “activity change, negative = cytotoxicity” value is -10.2% [at 30.3 µM] (inactive).

Turning to `Cc1cc(=O)oc2cc(O)ccc12`, the Potency result is “inactive”.

In the case of `C=C(C)C(=O)OCCC[Si](OC)(OC)OC`, the Potency entry was “inactive”.

As for `Brc1cc(Oc2cc(Br)c(Br)c(Br)c2Br)c(Br)c(Br)c1Br`, the “activity change, negative = cytotoxicity” value was -11.6% [at 30.3 µM] (inactive).

Turning to `CC(CCC(=O)O)(c1ccc(O)cc1)c1ccc(O)cc1`, the Potency entry is “inactive”.

As for `NNC(=O)c1ccncc1`, the Potency entry was “inactive”.
